# Reference: PubChem BioAssay (NCI)
# The panel holds about 83,000 compounds, 20% with a hit somewhere; the sample as a whole holds those more often.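 Growth was measured after 48 h exposure to one concentration of compound in 96-well plates. Values under 10 count as active.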 Values without a mark were called inactive. The source made the active and inactive calls.
# Legend:
# Assay in all cases: NCI-60 one-dose screen, 48 h (100 = growth as untreated, 0 = no growth, -100 = all killed)
# Conditions in all cases: 10 µM unless noted
# SR leukemia = system: SR leukemia
# RPMI-8226 leukemia = system: RPMI-8226 leukemia
# OVCAR-8 ovarian = system: OVCAR-8 ovarian
# OVCAR-5 ovarian = system: OVCAR-5 ovarian
# OVCAR-4 ovarian = system: OVCAR-4 ovarian
# SK-OV-3 ovarian = system: SK-OV-3 ovarian
# IGROV1 ovarian = system: IGROV1 ovarian
# OVCAR-3 ovarian = system: OVCAR-3 ovarian
# HS 578T breast = system: HS 578T breast
# NCI/ADR-RES ovarian = system: NCI/ADR-RES ovarian
# T-47D breast = system: T-47D breast
# BT-549 breast = system: BT-549 breast
# MDA-MB-435 melanoma = system: MDA-MB-435 melanoma
# SW-620 colon = system: SW-620 colon
# MCF7 breast = system: MCF7 breast
# HCT-116 colon = system: HCT-116 colon
# HCC-2998 colon = system: HCC-2998 colon
# KM12 colon = system: KM12 colon
Structure (SMILES),growth (SR leukemia),growth (RPMI-8226 leukemia),growth (OVCAR-8 ovarian),growth (OVCAR-5 ovarian),growth (OVCAR-4 ovarian),growth (SK-OV-3 ovarian),growth (IGROV1 ovarian),growth (OVCAR-3 ovarian),growth (HS 578T breast),growth (NCI/ADR-RES ovarian),growth (T-47D breast),growth (BT-549 breast),growth (MDA-MB-435 melanoma),growth (SW-620 colon),growth (MCF7 breast),growth (HCT-116 colon),growth (HCC-2998 colon),growth (KM12 colon)
COC(=O)[C@@H](Cc1c[nH]c2ccccc12)NC(=O)[C@H](Cc1ccccc1)NCc1ccncc1,99.2%,84.6%,89.1%,101%,98.7%,94%,101%,101%,99.3%,99.9%,93.2%,96.5%,113%,104%,110%,87.4%,112%,96.5%
C=C1CC[C@@H]2[C@](C)(COC(C)=O)[C@H](OC(C)=O)CC[C@@]2(C)[C@@H]1CC(Nc1ccc(S(=O)(=O)Nc2nccc(C)n2)cc1)C1=CCOC1=O (stereo partly specified),0.793% (active),-5.56% (active),10.5%,26.9%,32.3%,101%,25.8%,-45% (active),68.6%,20.9%,69.1%,-2.66% (active),0.231% (active),-49.6% (active),0.135% (active),-32.2% (active),68.2%,13.2%
COc1c(O[C@@H]2OC(CO)[C@H](O)[C@H](O)C2O)cc2oc3cc(O)c(CC=C(C)C)c(O)c3c(=O)c2c1CC=C(C)C (stereo partly specified),102%,96.4%,87.3%,108%,115%,97.7%,91%,99.7%,96.2%,101%,70.8%,102%,94.3%,104%,92.8%,88.8%,95.9%,106%
CCNc1nc(-c2ccc(Cl)c(OC)c2)c(-c2ccnc(NCCNS(=O)(=O)c3ccc(Cl)cc3)n2)s1,21.5%,21.4%,37.9%,40.7%,31.8%,1.58% (active),39.3%,-3.31% (active),24.1%,33%,32.5%,5.74% (active),6.21% (active),29.5%,6.61% (active),7.13% (active),56.3%,48.8%
O=C(O)/C=C/c1cn(-c2ccccc2)nc1-c1ccc(F)cc1,104%,97.4%,87.4%,88.8%,99.1%,87.8%,91.6%,96%,83.4%,90.4%,93.9%,90.7%,105%,89.8%,84%,82.5%,103%,90.4%
COc1nc2ccccc2cc1/C=C1/C=C(c2ccccc2)NC1=O,20%,53.7%,44.8%,85.4%,65%,50.3%,39%,17.2%,25.8%,32.8%,37.3%,51.4%,-12.5% (active),27.7%,24.2%,12.7%,80.6%,31.5%
COc1ccc(CNc2c3ccccc3nc3ccccc23)cc1OC,8.57% (active),0.62% (active),23.9%,27.5%,21.4%,41.2%,10.9%,43.7%,37.2%,19.3%,25.8%,42.1%,29.4%,16%,0.674% (active),12.2%,30.1%,31.6%
COc1ccc(NC(=O)c2sc3nc(C)c(C(=O)c4ccccc4)cc3c2N)cc1,81.2%,101%,101%,82.8%,91.1%,92.6%,101%,103%,83.5%,108%,91%,113%,98%,90.9%,88.8%,108%,103%,95.3%
Nc1ncc(-c2ccc3ncnc(N4CCc5cc(F)c(Cl)cc54)c3c2)cn1,36.5%,20.8%,45.4%,27%,54.6%,29.4%,9.49% (active),37.9%,13.2%,50.4%,8.79% (active),33.7%,55.8%,66.4%,24.3%,46.9%,61.5%,58%
O=C1/C(=C/c2cccc(Br)c2)COc2ccc(O)c(O)c21,13.6%,-12.7% (active),3.75% (active),-31.5% (active),0.231% (active),62.9%,-44.1% (active),-78% (active),13.5%,7.25% (active),-14.3% (active),-19.2% (active),-34.7% (active),-25.1% (active),6.49% (active),-51% (active),-58.8% (active),-60.9% (active)
CNC1=C([N+](=O)[O-])C(c2ccc(OC)cc2)C(C#N)=C(c2ccc[nH]2)O1 (stereo unspecified),98.2%,96.2%,99.8%,109%,92.8%,102%,104%,107%,98.1%,110%,100%,101%,96%,104%,86.4%,99%,100%,114%
Cc1nc2sc(C(=O)Nc3ccccc3)c(N)c2cc1C(O)c1ccccc1 (stereo unspecified),-5.59% (active),5.65% (active),19.2%,33.2%,46.9%,27.3%,27.7%,5.62% (active),8.01% (active),15%,54.6%,67.9%,-18.3% (active),24.1%,17%,11.8%,15.4%,18.3%
COc1ccc2c(c1)C(c1c[nH]c3ccccc13)(c1c[nH]c3ccccc13)CCO2,55.9%,33.3%,61.2%,76.6%,26%,23.9%,48%,57.4%,55.5%,54.1%,-6.36% (active),55.6%,49.9%,61.9%,30.7%,18.8%,72.4%,46.2%
CCN(CC)CCCNc1cc(OC)cc2cccnc12,100%,97.4%,101%,117%,51.4%,112%,106%,79.2%,109%,108%,93.3%,112%,115%,101%,64%,100%,111%,96.9%
COc1cc(CNC(=O)CCCC/C=C/C(C)C)ccc1OCc1cn(-c2cccc([N+](=O)[O-])c2)nn1,78.4%,65.9%,76.9%,107%,94.2%,93.6%,89.4%,105%,90.8%,81.8%,72.3%,96.3%,101%,97.4%,74.1%,42%,101%,91.2%
CC/C(=C(/c1ccc(Cl)cc1)c1ccc(OCCN(CC)CC)cc1)c1ccc(OC)cc1,-26% (active),-21.4% (active),60.4%,61.5%,70%,89.8%,60.4%,65.8%,81.5%,69.7%,39.1%,67.7%,69.1%,40.2%,13.7%,34.2%,54.7%,35.1%
C=C(c1ccc(OC)c(/C=C/C(=O)c2cc(OC)c(OC)c(OC)c2)c1)c1cc(OC)c(OC)c(OC)c1,9.47% (active),10.1%,6.59% (active),-51.3% (active),40%,38.6%,15.2%,-39.8% (active),96.5%,-7.33% (active),17.2%,1.8% (active),-28.1% (active),-12.4% (active),8.83% (active),-62.4% (active),11.4%,-4.59% (active)
